In ChEMBL document CHEMBL1961873, “Compounds: GSK PKIS; Assays: Nanosyn kinase panel” (2012) one finds inhibition data, which are given here for 33 compounds.
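Also: values are averaged percent inhibition of ERBB4 kinase activity.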

In this experiment the target is Receptor tyrosine-protein kinase erbB-4 (Homo sapiens) (UniProt Q15303). The following applies: at 0.1 µM.
Chain of Receptor tyrosine-protein kinase erbB-4 (Homo sapiens) (Q15303 whole entry): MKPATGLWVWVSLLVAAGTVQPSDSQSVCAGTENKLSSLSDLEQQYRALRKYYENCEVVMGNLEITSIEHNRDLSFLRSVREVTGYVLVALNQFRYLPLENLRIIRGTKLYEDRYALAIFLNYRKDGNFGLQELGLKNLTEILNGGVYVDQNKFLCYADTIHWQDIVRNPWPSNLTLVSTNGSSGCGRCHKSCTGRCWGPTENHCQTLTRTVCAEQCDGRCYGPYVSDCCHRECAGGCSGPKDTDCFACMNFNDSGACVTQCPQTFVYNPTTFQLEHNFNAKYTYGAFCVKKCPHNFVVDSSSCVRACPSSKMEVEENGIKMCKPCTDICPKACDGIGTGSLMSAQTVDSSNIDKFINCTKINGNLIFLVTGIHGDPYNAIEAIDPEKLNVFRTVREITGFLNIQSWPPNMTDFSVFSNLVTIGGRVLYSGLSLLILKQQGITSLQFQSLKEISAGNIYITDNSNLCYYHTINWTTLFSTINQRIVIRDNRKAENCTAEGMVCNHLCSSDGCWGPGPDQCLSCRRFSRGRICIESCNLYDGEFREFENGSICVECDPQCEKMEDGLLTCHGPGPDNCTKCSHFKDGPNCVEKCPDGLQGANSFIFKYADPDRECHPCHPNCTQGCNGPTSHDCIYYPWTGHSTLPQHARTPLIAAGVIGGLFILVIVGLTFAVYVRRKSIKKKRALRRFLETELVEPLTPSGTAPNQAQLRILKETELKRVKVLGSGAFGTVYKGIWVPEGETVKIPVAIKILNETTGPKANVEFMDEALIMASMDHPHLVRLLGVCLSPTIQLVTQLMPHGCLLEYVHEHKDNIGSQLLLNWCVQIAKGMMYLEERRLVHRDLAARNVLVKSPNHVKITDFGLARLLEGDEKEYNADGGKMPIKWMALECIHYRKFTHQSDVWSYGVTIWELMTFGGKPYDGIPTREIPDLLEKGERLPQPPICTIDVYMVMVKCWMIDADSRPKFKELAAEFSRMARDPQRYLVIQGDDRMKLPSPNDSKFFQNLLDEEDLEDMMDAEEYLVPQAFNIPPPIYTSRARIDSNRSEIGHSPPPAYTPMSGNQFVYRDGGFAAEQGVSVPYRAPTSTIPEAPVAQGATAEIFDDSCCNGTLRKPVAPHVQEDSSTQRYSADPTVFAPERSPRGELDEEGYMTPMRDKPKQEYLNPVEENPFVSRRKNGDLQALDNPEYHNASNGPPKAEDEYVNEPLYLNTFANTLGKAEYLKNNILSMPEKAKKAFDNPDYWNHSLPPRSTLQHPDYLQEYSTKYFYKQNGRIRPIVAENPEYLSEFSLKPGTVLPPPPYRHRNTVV
As to `CCCN(CCS(C)(=O)=O)Cc1ccc(-c2ccc3ncnc(Nc4ccc(OCc5cccc(F)c5)c(Cl)c4)c3c2)o1`, the inhibition was 76.3%.
In the case of `Cc1ccc2c(-c3ccnc(Nc4ccccc4)n3)c(-c3ccc(F)cc3)nn2n1` it was 67.3%.
Take `Fc1ccc(-c2cc(-c3c[nH]nc3-c3ccccn3)ccn2)cc1`: the inhibition was determined as 8.5%.
As to `FC(F)(F)c1cccc(-c2nn3ncccc3c2-c2ccnc(Nc3ccc4c(c3)OCCO4)n2)c1`, the inhibition was determined as 48.3%.
As to `N#Cc1c(NC(=O)CN2CCOCC2)sc2c1CCCC2`, the inhibition is 7%.
To `c1ccc(COc2ccc(Nc3ncnc4ccc(-c5ccco5)cc34)cc2)cc1` belongs 20.1%.
In the case of `Fc1ccc(-c2nn3ccccc3c2-c2ccncc2)cc1` it was 10.8%; in that of `Cc1cccc(Nc2ncc(-c3ccccc3)o2)c1`, 3.46%.
In the case of `COc1cc2c(cc1Nc1nc(Nc3ccsc3C(N)=O)c3cc[nH]c3n1)N(C(=O)CN(C)C)CCC2(C)C` it was 14.2%.
In the case of `c1cc(-c2cnn3nc(N4CCOCC4)ccc23)nc(NC2CC2)n1`, the inhibition was determined as 13.6%.
To `CC(=O)NCc1cccc(C#Cc2cncnc2Nc2ccc(OCc3cccc(F)c3)c(Cl)c2)c1` belongs 11.6%; to `CC(=O)Nc1cccc(C#Cc2cncnc2Nc2ccc(OCc3cccc(F)c3)c(Cl)c2)c1`, 20.5%; to `COc1ccc(-c2oc3ncnc(N)c3c2-c2ccc(NC(=O)Nc3cc(C(F)(F)F)ccc3F)cc2)cc1`, 12.8%.
In the case of `CC(C)(CO)CNC(=O)c1ccc2c(c1)/C(=N/Nc1ccc(S(N)(=O)=O)cc1)C(=O)N2` it was 4.68%.
In the case of `CCNC(=O)O[C@H]1CN[C@H](C#Cc2cc3ncnc(Nc4ccc(OCc5cccc(F)c5)c(Cl)c4)c3s2)C1` it was 94.2%; in that of `O=C(O[C@H]1CN[C@H](C#Cc2cc3ncnc(Nc4ccc(Cc5ccccc5)cc4)c3s2)C1)N1CCOCC1`, 112%; in that of `CCn1c(-c2nonc2N)nc2ccccc21`, 12.3%.
On to `COc1ccc2[nH]c3c4[nH]c5ccc(OC)cc5c4c4c(c3c2c1)C(=O)NC4=O`, for which the inhibition worked out at 14.5%.
Consider `CCn1cc(-c2ccnc3[nH]ccc23)c(-c2cccc(NC(=O)Nc3ccc(OCc4ccccc4)cc3)c2)n1`, for which the inhibition came to 9.5%.
As for `Fc1ccc(-c2nn3ncccc3c2-c2ccnc(Nc3ccc4c(c3)OCCO4)n2)cc1`, the inhibition was 84.3%.
In the case of `CCN1CCC(CC(=O)Nc2n[nH]c3nnc(-c4cccc(F)c4F)cc23)CC1` it was 3.77%.
Turning to `CC(C)COC(=O)c1ccc2c(c1)/C(=C/Nc1ccc(S(N)(=O)=O)cc1)C(=O)N2`, the inhibition is -2.58%.
For `COC(=O)Nc1nc2ccc(S(=O)(=O)c3ccc(NC(=O)Nc4cc(C(F)(F)F)ccc4F)cc3)cc2[nH]1`, the inhibition was 9.54%.
To `CCOc1ccc2c(-c3ccnc(Nc4cccc(C(F)(F)F)c4)n3)cnn2n1` belongs 7.09%; to `COc1cccc(-n2ncc3c(N/N=C/c4ccc(F)cc4)ncnc32)c1`, 10.8%.
In the case of `COc1cc(Nc2nccc(Nc3ccc4c(C)n[nH]c4c3)n2)cc(OC)c1OC` it was 11.9%.
In the case of `CC1=C(C(=O)Nc2cc(Cl)c3[nH]ncc3c2)C(c2ccc(C(F)(F)F)cc2)CC(=O)N1` (stereo not drawn) it was 11.9%.
In the case of `CCn1c(-c2nonc2N)nc2c(C#CC(C)(C)O)ncc(OC3CCNCC3)c21`, the inhibition was 5.65%.
Take `CNC(=O)c1cccc(C#Cc2cncnc2Nc2ccc(OCc3cccc(F)c3)c(Cl)c2)c1`: the inhibition stood at 17.6%.
Consider `COc1ccc(-c2cc3c(N)ncnc3o2)cc1`, for which the inhibition is -1.91%.
With `COc1cc(/C=N/Nc2ncnc3[nH]ncc23)ccc1O`, the inhibition turned out to be 13.4%.
As to `COc1cc2ncn(-c3cc(OCc4ccccc4C(F)(F)F)c(C(=O)N(C)C)s3)c2cc1OC`, the inhibition is 2.15%.
`NS(=O)(=O)c1ccc(Nc2ncc(-c3ccccc3)o2)cc1`: the inhibition turned out to be 8.79%.

In general, inhibition refers to the change of the read-out against control, counted positive when it falls.
